# TRPM1 prom inh: inhibitors of MITF-driven TRPM1 promoter in melanoma cells. inhibition, % at 12.5 µM. SK-MEL-5 TRPM1 promoter luciferase, 24 h. 330,000 tested, 0.83% active;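 active = mean inhibition across replicates of 60% or more, whatever share of single replicates reaches that level; inconclusive = some that reach 60%, reason not given; inactive = mean inhibition across replicates below 60%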
# KKLEB cytotox: CF airway cell cytotoxicity counter-screen | KKLEB CF airway cells viability, ATPlite luminescence, overnight; hits give low values; cells stimulated with P. aeruginosa culture filtrate | activity change (cytotoxicity), % at 5 µM | 360,000 tested, 0.36% active | AID 602141;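 active = corrected activity change at or below -50% at 5 µM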
# CF NFkB inh: cystic fibrosis NF-kB activation inhibition | KKLEB NF-kB-GFP reporter, PAF-induced, GFP fluorescence overnight | inhibition, % at 5 µM | 360,000 tested, 0.86% active | AID 588850;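 active = at least 50% inhibition at 5 µM, scaled per plate between neutral and stimulator controls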;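 note: PAF is a Pseudomonas aeruginosa culture filtrate used as stimulus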
# Peg3 prom inh-1: inhibitors of Peg3 promoter; inhibition, % at 20 µM; AID 588405; 360,000 tested, 1.7% active; HeLa PEG-Prom luciferase reporter, luminescence, overnight;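 active = inhibition of at least 50% at 20 µM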
# LMP1 NFkB inh: reduces LMP1-driven NF-kappaB luciferase signal; 350,000 tested, 0.69% active; LMP1-induced NF-kappaB luciferase reporter cells, luminescence; inhibition, % at 12.5 µM; in the data active = inhibition above about 41%; inconclusive = no clear call, values can overlap the other calls
# Shn3 3UTR inh: inhibitors of Schnurri-3 3'UTR reporter in osteoblasts; Clone20 osteoblast Shn3 3'UTR firefly luciferase, 24 h; AID 588674; inhibition, % at 12.5 µM; 360,000 tested, 0.52% active;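 active = mean inhibition of at least 75% with every replicate also reaching 75%; inconclusive = mean inhibition at least 75% but some replicate below; inactive = mean inhibition below 75%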
# Peg3 prom inh-2: confirmation of Peg3 promoter inhibitors | shares compounds with Peg3 prom inh-1 | HeLa PEG-Prom luciferase reporter, luminescence, overnight | inhibition, % at 20 µM | 1,300 tested, 84% active | AID 602417;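 active = at 20 µM dose, 40% or more inhibition averaged across four replicates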
# Hits are given with their value; . = inactive; ? = inconclusive; / = not tested or not shown. Shown are actives, neighbours in structure and some others; about 2.9% of the full set was active somewhere.
SMILES,TRPM1 prom inh,KKLEB cytotox,CF NFkB inh,Peg3 prom inh-1,LMP1 NFkB inh,Shn3 3UTR inh,Peg3 prom inh-2
O=[N+]([O-])CC1(n2nc3ccccc3n2)CCCCC1,.,.,.,67,.,.,.
c1ccc(CN2CCC(Nc3nc(-c4cccnc4)nc4ccccc34)CC2)cc1,.,.,.,100.5,.,.,69.7
CN(C)c1ccc(N=Nc2nc3ccccc3n2C)cc1,?,-82,.,104,57,/,88
Cc1ccc(C(=O)CN2C(=O)c3ccccc3S2(=O)=O)cc1,68.8,.,.,80.5,74.4,.,78.8
CC1=C(C(=O)N(C(C)C)C(C)C)CC(CC(=O)NCCN2CCOCC2)C(=O)N1Cc1ccc(F)cc1 (centres undefined),/,.,.,.,/,.,/
Cc1ccccc1-c1nc(CN2CCC(C(=O)NC3CCN(Cc4ccccc4)CC3)CC2)c(C)o1,.,.,.,56.5,.,.,.
O=C(NNc1ccccc1[N+](=O)[O-])Nc1ccc(Cl)c(Cl)c1,.,.,.,.,.,.,/
CCCNC(=O)c1cc(C2CCCCN2C(=O)c2ccc(OC)cc2)on1 (centres undefined),/,.,.,.,/,.,/
CC1=NOC(=O)/C1=C\c1ccc(-c2ccc(Br)cc2C(=O)O)o1,.,.,.,.,.,.,/
CCC(=O)N1CCC(C)(C(=O)NCc2cccc(OC)c2)C1 (centres undefined),/,.,.,.,/,.,/
CC1(C(=O)NC2CCCCCC2)CCN1C(=O)Cc1ccc(-c2ccccc2)cc1 (centres undefined),/,.,.,.,/,.,/
C[C@@]12CCC=C[C@H]1[C@H](c1ccc(/C=C/c3ccccc3)cc1F)N(Cc1ccccc1)C2=O,.,.,.,.,.,.,/
CC1=CC(C)[C@H](/C=N/n2c(=O)[nH]c3c([nH]c4ccc(Br)cc43)c2=O)C(C)C1 (some centres undefined),.,.,.,93,.,.,55
CCOC(=O)c1c(NC(=O)c2ccc(S(=O)(=O)N3CCOCC3)cc2)sc2c1CC(C)(C)NC2(C)C,.,.,.,53.4,.,.,.
COC(=O)c1cc(=O)n(Cc2ccco2)c(=Nc2ccc(F)cc2)s1,/,.,.,82.0,.,.,84.2
COc1cccc(Nc2nc(C(N)CO)cs2)n1 (centres undefined),/,.,.,.,/,.,/
COc1ccc(NC(=O)CCS(=O)(=O)c2ccc3c(c2)CCCN3C(C)=O)cc1Cl,.,.,.,.,.,.,/
COc1cccc(/C=N/n2cnc3cc(C)c(C)cc32)c1OC,.,.,.,.,.,.,/
CC(=O)Nc1ccc(S(=O)(=O)N(Cc2ccco2)Cc2cc3ccccc3[nH]c2=O)cc1,.,.,.,60,.,.,55
CCOc1ccc(C(=O)Nc2cccc(C(=O)O)c2C)cc1Cl,66.9,.,.,55.1,.,.,.
O=[N+]([O-])c1ccc(NN=Cc2cccc3ccccc23)nc1,.,.,.,.,.,.,/
CC(=O)Nc1cccc(NC(=O)c2cc(-c3cccnc3)nc3ccc(Cl)cc23)c1,.,.,.,56.9,.,.,47.3
CN(C)Cc1csc(NC(=O)Nc2ccccc2Oc2ccccc2)n1,/,.,.,93,/,.,.
O=S(=O)(c1ccccc1)N1CCN(S(=O)(=O)c2ccc(F)cc2)CC1,.,.,.,.,.,.,/
CC(=O)Nc1cccc(-c2ccnc3c2CC(C)(C(=O)Nc2cccc(C(F)(F)F)c2)O3)c1 (centres undefined),/,.,.,52,/,.,62
SMILES,TRPM1 prom inh,KKLEB cytotox,CF NFkB inh,Peg3 prom inh-1,LMP1 NFkB inh,Shn3 3UTR inh,Peg3 prom inh-2
C[C@@H]1CN([C@H](C)CO)C(=O)CCCn2nncc2CO[C@H]1CN(C)S(=O)(=O)c1ccc(C#N)cc1,/,.,.,.,.,.,/
CC(NS(=O)(=O)OCC(Cl)(Cl)Cl)c1ccc(C(C)(C)C)cc1 (centres undefined),.,.,.,56,.,.,49
COc1ccc(N(CCCN2C(=O)c3cccc4cccc(c34)C2=O)C(=O)c2cccs2)cc1,.,.,.,52,.,.,42
CC(C)Nc1ncnc2c1ncn2[C@H]1CN(Cc2cccs2)C[C@@H](CO)O1,/,.,.,.,/,.,/
FC(F)(F)c1cc(CCN2C(=S)NC[C@@H]2Cc2ccccc2)cc(C(F)(F)F)c1,.,.,.,.,.,.,/
CN(C)c1ccc(-c2ccnc3c2CC(C)(C(=O)NCC2CCOCC2)O3)cc1 (centres undefined),/,.,.,.,/,.,/
O=C(CSc1ncccn1)NC1CCCC1,/,.,.,.,.,.,/
COc1cc(/C=N/N=C2/NC(=O)C(CC(=O)O)S2)ccc1OCc1ccc(Cl)cc1 (centres undefined),.,.,.,.,.,.,/
O=C(Nc1nc2cc3c(cc2s1)OCCO3)C1=COCCO1,91,-56,.,97,81,88,82
COc1cccc(Nc2nc(C(N)Cc3ccccc3)cs2)n1 (centres undefined),/,.,.,89.5,/,.,96.0
CCCn1c(=O)c2c(nc3n2CCCN3CCc2ccccc2)n(C)c1=O,.,.,.,.,.,.,/
NCCCNc1nc(N)c([N+](=O)[O-])c(NC2CCCCC2)n1,74,.,.,67,.,.,80
CCc1ccccc1N(CC)C(=O)C1CCN(c2ncnc3c2nc2n3CCCCC2)CC1,.,.,.,56,.,.,.
CCOc1ccc(C(=O)CN2C(=O)NC3(CCCc4ccccc43)C2=O)cc1 (centres undefined),/,.,.,.,.,.,/
CCN1CCN(S(=O)(=O)c2ccc(Cl)c(C(=O)Oc3ccc(CC(=O)OC)cc3)c2)CC1,.,.,.,.,.,.,/
COc1ccccc1NC(=O)Nc1nc(C(N)CCc2ccccc2)cs1 (centres undefined),/,.,.,88,/,.,95
CCn1nc(C)cc1-c1nnc(Sc2ncc([N+](=O)[O-])s2)n1C,94,-82,95,110,.,95,100
CCOc1ccc(/C=C/C(=O)c2c(O)cc(C)oc2=O)cc1,.,.,.,.,.,.,/
O=C(NCCc1ccccc1)c1ccc2c(c1)OCCO2,88.2,.,.,104.7,84.4,.,90.2
CCOc1ccc2nc(N/C(N)=N/C(=S)Nc3ccc(C)c(C)c3)nc(C)c2c1,.,.,.,.,.,.,/
COc1ccccc1N1CCN(C(=O)c2sc3ncnc(N4CCN(c5ccccn5)CC4)c3c2C)CC1,.,.,.,84,.,.,74
Cc1ccc(Cn2c(CCNc3nc(-c4ccc(Cl)c([N+](=O)[O-])c4)cs3)nc3cc(Cl)c(Cl)cc32)cc1,.,.,.,73,.,.,.
CC1CCc2cc(F)ccc2N1C(=O)CSc1nnc2c(n1)[nH]c1ccc(F)cc12 (centres undefined),.,.,.,99.8,.,.,.
CC(C)(C)c1ccc2cc(F)cc(F)c2n1,/,.,.,.,/,.,/
